Results: PubChem BioAssay
“And” between values parts separate entries of the source, which are not always exact repeats. Identical values can stand only once. Where a structure was tested more than once in an assay, its records may differ in their call. The source made the active and inactive calls.

What was measured:
[1] = system: PRMT1 (protein arginine N-methyltransferase 1); assay: PRMT1 binders on small-molecule microarrays, primary screen, biochemical, small-molecule microarray, 635 nm fluorescence (AID 1088); details: small-molecule microarray binding, higher = more signal;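 further: binding of Prmt1 protein to compounds spotted on small-molecule microarray slides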
[2] = yeast growth modulation, basal conditions, primary screen, YJM789 clinical isolate, OD600, 24 h (AID 1089);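 further: growth of clinical yeast isolate S. cerevisiae YJM 789 seeded 1000 cells per well; test concentration not given here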; details: S. cerevisiae YJM789 growth, higher = more signal, called active from +8 up or from −8 down
[3] = fission yeast growth modulation, primary screen, strain 972, OD600, 24 h, no modulator (AID 1090);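 further: basal condition with compound alone and no growth modifier present; test concentration not given here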; details: S. pombe 972 growth, higher = more signal, called active from +8 up or from −8 down
[4] = S. cerevisiae growth modulation with rapamycin, primary screen, strain BY4716, OD600, 96 h (AID 1091); details: higher = more signal, called active from +8 up or from −8 down; further: test concentration not given here
[5] = molecular target: Torsin-1A-interacting protein 2 (Homo sapiens) (UniProt Q8NFQ8); assay: LULL1 binders on small-molecule microarray, primary screen, cell lysate, human LULL1 lysate, 635/667 nm fluorescence (AID 1092); details: hLULL1 lysate binding, 635 nm fluorescence, higher = more signal;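 further: probe is lysate of COS7 cells overexpressing human LULL1; score merges per-feature 667 nm fluorescence with signal-to-noise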
[6] = E. coli growth modulation, two-sided OD650, primary screen, E. coli filamentation project, strain DRC41, 24 h (AID 1093); details: OD650, 24 h, higher = more signal, called active from +8 up or from −8 down;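 further: MC1000 strain lacking acrAB efflux and sulA so SOS filamentation is blocked; test concentration not given here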
[7] = small-molecule microarray binders of probe aLefty2, primary screen, biochemical, biotinylated probe, 635/667 nm fluorescence (AID 1094); details: higher = more signal;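 further: score merges spot fluorescence near 667 nm with spot signal-to-noise ratio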
[8] = system: Noggin (protein binding on small-molecule microarray); assay: Noggin binders on small-molecule microarray, primary screen, biochemical, 635/667 nm fluorescence (AID 1095); details: 635 nm fluorescence, higher = more signal;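 further: score merges 667 nm feature fluorescence with signal to noise over triplicate slides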
[9] = molecular target: Neurogenic locus notch homolog protein 3 (Homo sapiens) (UniProt Q9UM47); assay: NOTCH3 binders on small-molecule microarray, primary screen, biochemical, 635/667 nm fluorescence (AID 1096); details: NOTCH3 binding, 635 nm fluorescence, higher = more signal
[10] = small-molecule microarray binders of probe aEGFR, primary screen, biochemical, biotinylated probe, 635/667 nm fluorescence (AID 1097); details: higher = more signal;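 further: probe is a biotinylated anti-EGFR antibody binding compounds printed on slides; score combines fluorescence near 667 nm and signal to noise of each spot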

Sequence of Torsin-1A-interacting protein 2 (Homo sapiens) (Q8NFQ8 whole entry, looked up): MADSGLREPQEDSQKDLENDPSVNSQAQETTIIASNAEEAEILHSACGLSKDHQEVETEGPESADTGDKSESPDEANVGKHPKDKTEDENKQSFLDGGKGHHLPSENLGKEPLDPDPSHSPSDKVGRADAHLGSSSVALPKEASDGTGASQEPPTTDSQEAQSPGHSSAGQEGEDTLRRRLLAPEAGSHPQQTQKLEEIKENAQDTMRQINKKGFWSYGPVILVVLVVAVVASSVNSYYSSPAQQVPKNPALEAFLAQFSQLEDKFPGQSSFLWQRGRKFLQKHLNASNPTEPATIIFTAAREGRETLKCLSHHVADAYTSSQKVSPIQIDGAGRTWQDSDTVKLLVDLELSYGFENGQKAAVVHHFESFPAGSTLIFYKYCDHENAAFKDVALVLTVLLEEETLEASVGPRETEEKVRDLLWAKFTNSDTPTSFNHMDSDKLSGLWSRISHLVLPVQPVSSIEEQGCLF
Sequence of Neurogenic locus notch homolog protein 3 (Homo sapiens) (Q9UM47 whole entry, looked up): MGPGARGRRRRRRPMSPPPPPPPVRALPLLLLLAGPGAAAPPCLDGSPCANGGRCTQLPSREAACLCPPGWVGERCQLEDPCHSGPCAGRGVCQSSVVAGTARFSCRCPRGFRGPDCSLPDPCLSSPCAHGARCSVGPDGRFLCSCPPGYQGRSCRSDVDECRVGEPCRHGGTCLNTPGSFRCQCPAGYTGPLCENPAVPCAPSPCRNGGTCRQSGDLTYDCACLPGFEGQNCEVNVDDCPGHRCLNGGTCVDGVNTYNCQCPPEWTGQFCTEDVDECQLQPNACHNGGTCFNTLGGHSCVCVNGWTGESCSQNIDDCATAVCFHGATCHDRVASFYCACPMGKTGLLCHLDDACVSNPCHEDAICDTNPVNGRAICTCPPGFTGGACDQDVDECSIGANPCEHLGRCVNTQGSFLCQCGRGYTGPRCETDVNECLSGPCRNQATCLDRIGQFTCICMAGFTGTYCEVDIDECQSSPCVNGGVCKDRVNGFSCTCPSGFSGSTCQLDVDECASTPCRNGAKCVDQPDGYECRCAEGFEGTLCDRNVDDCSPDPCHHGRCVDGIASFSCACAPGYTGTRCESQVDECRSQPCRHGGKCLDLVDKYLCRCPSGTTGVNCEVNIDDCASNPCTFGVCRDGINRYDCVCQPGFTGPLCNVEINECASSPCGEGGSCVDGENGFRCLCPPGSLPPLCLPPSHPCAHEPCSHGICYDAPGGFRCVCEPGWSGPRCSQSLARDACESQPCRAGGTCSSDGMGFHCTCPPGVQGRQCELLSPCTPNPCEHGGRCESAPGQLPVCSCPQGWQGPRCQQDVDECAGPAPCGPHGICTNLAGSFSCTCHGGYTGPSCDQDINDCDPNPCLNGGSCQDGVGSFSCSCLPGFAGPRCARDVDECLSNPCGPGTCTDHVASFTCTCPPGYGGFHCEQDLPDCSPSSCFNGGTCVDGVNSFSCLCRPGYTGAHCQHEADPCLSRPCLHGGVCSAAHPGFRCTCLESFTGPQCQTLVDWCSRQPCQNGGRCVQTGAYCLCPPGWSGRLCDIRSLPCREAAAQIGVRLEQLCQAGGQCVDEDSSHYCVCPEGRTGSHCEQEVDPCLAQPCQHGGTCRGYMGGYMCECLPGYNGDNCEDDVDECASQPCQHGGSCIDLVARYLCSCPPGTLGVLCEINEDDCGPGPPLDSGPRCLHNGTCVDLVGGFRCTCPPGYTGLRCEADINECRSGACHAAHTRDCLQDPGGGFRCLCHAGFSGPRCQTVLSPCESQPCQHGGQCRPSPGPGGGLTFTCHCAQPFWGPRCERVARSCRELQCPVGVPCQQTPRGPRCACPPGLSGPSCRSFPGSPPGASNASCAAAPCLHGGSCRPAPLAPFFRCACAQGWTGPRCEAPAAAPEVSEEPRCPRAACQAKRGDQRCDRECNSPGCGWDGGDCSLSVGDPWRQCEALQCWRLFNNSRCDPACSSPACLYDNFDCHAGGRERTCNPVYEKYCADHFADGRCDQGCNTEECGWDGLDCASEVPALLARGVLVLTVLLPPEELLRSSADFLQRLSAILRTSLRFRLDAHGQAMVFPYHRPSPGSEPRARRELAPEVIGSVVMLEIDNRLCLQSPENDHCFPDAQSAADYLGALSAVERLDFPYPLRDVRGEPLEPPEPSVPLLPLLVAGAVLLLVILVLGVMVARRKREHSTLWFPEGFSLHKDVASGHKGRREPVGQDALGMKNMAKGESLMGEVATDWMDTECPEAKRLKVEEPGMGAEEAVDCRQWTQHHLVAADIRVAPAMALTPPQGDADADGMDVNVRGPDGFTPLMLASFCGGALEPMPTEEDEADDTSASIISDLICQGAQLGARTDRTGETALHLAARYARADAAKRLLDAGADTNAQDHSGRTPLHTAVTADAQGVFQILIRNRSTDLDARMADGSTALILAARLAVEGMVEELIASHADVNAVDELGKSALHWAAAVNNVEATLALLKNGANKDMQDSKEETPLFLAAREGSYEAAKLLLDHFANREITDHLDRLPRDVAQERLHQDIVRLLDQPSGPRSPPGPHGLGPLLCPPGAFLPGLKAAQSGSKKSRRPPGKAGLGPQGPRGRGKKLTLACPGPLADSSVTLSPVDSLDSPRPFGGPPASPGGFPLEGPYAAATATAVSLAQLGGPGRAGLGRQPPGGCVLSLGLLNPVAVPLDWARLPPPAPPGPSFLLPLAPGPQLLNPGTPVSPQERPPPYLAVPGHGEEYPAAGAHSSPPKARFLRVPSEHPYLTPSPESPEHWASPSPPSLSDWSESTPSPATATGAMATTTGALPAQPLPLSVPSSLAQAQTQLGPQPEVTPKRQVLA

SMILES: C[N+](C)(C)CCCCNC(=O)[C@H]1C[C@H]2C(=O)N[C@@H](CCCC[N+](C)(C)C)C(=O)N2[C@H]1c1cccc(OCCO)c1
- composite z-score [1]: 1.04 and 1.57
- z-score [2]: -0.604 (inactive) and -0.504 (inactive)
- z-score [3]: -0.0107 (inactive) and -0.805 (inactive)
- z-score [4]: -1.88 (inactive) and -1.81 (inactive)
- composite z-score [5]: 2.58 and 1.78
- z-score [6]: -0.351 (inactive) and -0.201 (inactive)
- composite z-score [7]: -0.121 and -0.0153
- composite z-score [8]: 1.89 and 1.75
- composite z-score [9]: 0.914 and 1.1
- composite z-score [10]: 0.0614 and 0.22

SMILES: C=CCN(CCCCC)C(=O)C(c1cccs1)N(CCOCCO)C(=O)/C=C\C(=O)O (stereo not given)
- composite z-score [1]: -0.718 and -0.737
- z-score [2]: -1.32 (inactive) and -1.53 (inactive)
- z-score [3]: -0.464 (inactive) and -0.606 (inactive)
- z-score [4]: -0.289 (inactive) and -0.433 (inactive)
- composite z-score [5]: -0.93 and -0.573
- z-score [6]: 0.986 (inactive) and 1.18 (inactive)
- composite z-score [7]: -0.0977 and -0.0831
- composite z-score [8]: -1.24 and -1.19
- composite z-score [9]: -1.09 and -1.06
- composite z-score [10]: -0.231 and -0.324

SMILES: C=CCN(CCCCC)C(=O)C(c1cccs1)N(C(=O)/C=C\C(=O)O)c1c(Cl)cccc1CO (stereo not given)
- composite z-score [1]: -0.399 and -0.874
- z-score [2]: 0.0767 (inactive) and -0.389 (inactive)
- z-score [3]: -0.186 (inactive) and -0.149 (inactive)
- z-score [4]: -0.288 (inactive) and -0.446 (inactive)
- composite z-score [5]: 2.54 and 0.687
- z-score [6]: -0.422 (inactive) and -0.448 (inactive)
- composite z-score [7]: 0.0503 and -0.151
- composite z-score [8]: -2.9 and -1.86
- composite z-score [9]: -0.864 and -1.23
- composite z-score [10]: -0.348 and -0.216

SMILES: CCOC(=O)[C@H](CC(C)C)NC(=O)CCC1CC(OC(=O)NCc2cccc3ccccc23)CC2(CCCC(COC(=O)NCc3ccccc3)O2)O1 (stereo not given in full)
- composite z-score [1]: -0.0282
- z-score [2]: -1.11 (inactive)
- z-score [3]: -0.0838 (inactive)
- z-score [4]: -0.395 (inactive)
- composite z-score [5]: -0.393
- z-score [6]: -0.548 (inactive)
- composite z-score [7]: -0.221
- composite z-score [8]: 0.306
- composite z-score [9]: 0.156
- composite z-score [10]: -0.182

SMILES: C=CCN(Cc1ccccc1)C(=O)C1N(C(C)(C)CO)C(=O)C2C(C(=O)O)C3C=CC21O3 (stereo not given)
- composite z-score [1]: -1.67 and -1.32
- z-score [2]: -0.421 (inactive) and -0.475 (inactive)
- z-score [3]: -0.369 (inactive) and -0.243 (inactive)
- z-score [4]: -0.13 (inactive) and -0.429 (inactive)
- composite z-score [5]: -0.696 and -1.91
- z-score [6]: -0.333 (inactive) and 1.73 (inactive)
- composite z-score [7]: -0.0563 and -0.136
- composite z-score [8]: -2.68 and -1.76
- composite z-score [9]: -1.46 and -1.43
- composite z-score [10]: -0.25 and -0.242

SMILES: CCOC(=O)NN=C1C[C@@H](O)[C@@H](O)[C@@H]2[C@@H]3C(=O)N(Cc4ccc5c(c4)OCO5)C(=O)[C@@H]3CC[C@@H]12
- composite z-score [1]: 0.365
- z-score [2]: 0.282 (inactive)
- z-score [3]: -0.117 (inactive)
- z-score [4]: -0.135 (inactive)
- composite z-score [5]: 2.14
- z-score [6]: 0.234 (inactive)
- composite z-score [7]: -0.148
- composite z-score [8]: 0.0857
- composite z-score [9]: -0.209
- composite z-score [10]: -0.148

SMILES: C[N+](C)(C)CCCCNC(=O)[C@H]1C[C@H]2C(=O)N[C@@H](CCCC[N+](C)(C)C)C(=O)N2[C@H]1c1ccc(O)cc1
- composite z-score [1]: 1.54 and 1.55
- z-score [2]: 0.877 (inactive) and -0.0113 (inactive)
- z-score [3]: 0.565 (inactive) and 0.352 (inactive)
- z-score [4]: -1.16 (inactive) and -1.35 (inactive)
- composite z-score [5]: -0.296 and -0.656
- z-score [6]: -0.118 (inactive) and 0.0161 (inactive)
- composite z-score [7]: -0.171 and -0.214
- composite z-score [8]: 1.73 and 1.84
- composite z-score [9]: 0.97 and 0.969
- composite z-score [10]: 0.0338 and -0.127

SMILES: CC(CO)N1C(=O)[C@@H]2C3C(=O)OCCC=C[C@H]3OC23C=CCN(Cn2nnc4ccccc42)C(=O)[C@@H]13 (stereo not given in full)
- composite z-score [1]: -0.414 and 0.262
- z-score [2]: 1.52 (inactive) and -1.09 (inactive)
- z-score [3]: 0.102 (inactive) and -0.115 (inactive)
- z-score [4]: 0.73 (inactive) and -0.0895 (inactive)
- composite z-score [5]: 0.145 and 3.01
- z-score [6]: 0.775 (inactive) and -0.175 (inactive)
- composite z-score [7]: -0.223 and -0.0882
- composite z-score [8]: -1.78 and 0.0711
- composite z-score [9]: -0.391 and 0.347
- composite z-score [10]: -0.203 and -0.0828

SMILES: CCCC[C@@H]1CN2[C@@H](CC[C@@H](C)[C@@H]2c2ccc(Br)cc2)C(=O)O1
- composite z-score [1]: 1.38 and 0.811
- z-score [2]: 0.301 (inactive) and 0.0912 (inactive)
- z-score [3]: -17.2 (active) and -6.6 (inactive)
- z-score [4]: -0.278 (inactive) and 0.42 (inactive)
- composite z-score [5]: 1.93 and 1.44
- z-score [6]: 0.133 (inactive) and 0.153 (inactive)
- composite z-score [7]: -0.0446 and -0.239
- composite z-score [8]: 0.0666 and -0.156
- composite z-score [9]: 0.287 and 0.683
- composite z-score [10]: -0.141 and 0.0021

SMILES: C=CCN(C(=O)C1N(c2c(Cl)cccc2CO)C(=O)C2C(C(=O)O)C3C=CC21O3)c1ccc(OC)cc1 (stereo not given)
- composite z-score [1]: -0.406 and -0.949
- z-score [2]: 0.188 (inactive) and -1.76 (inactive)
- z-score [3]: 0.0331 (inactive) and -1.23 (inactive)
- z-score [4]: -0.362 (inactive) and -0.691 (inactive)
- composite z-score [5]: -0.51 and -1.41
- z-score [6]: 1.82 (inactive) and 2.06 (inactive)
- composite z-score [7]: -0.652 and -0.252
- composite z-score [8]: -1.05 and -1.85
- composite z-score [9]: -0.306 and -0.737
- composite z-score [10]: -0.327 and -0.236
